Screens from PubChem BioAssay.
Shiga toxin inh = Shiga toxin inhibition. 290,000 tested, 9.2% active. AID 2315. Vero cells, Shiga toxin protein synthesis inhibition reporter. inhibition, % at 38.7 µM; in the data active means inhibition mostly above about 28%, no sharp cut-off; inactive means mostly below about 43%; further: 0% is about no effect
NS1 inh = influenza NS1 inhibition; 270,000 tested, 0.4% active; Potency, µM (titrated, usually from 46.1 µM), for inactives: at the top dose activity, positive = more growth; further: potency means the concentration at half of the fitted maximal effect; actives are rising curves; nearly all actives have a fitted effect of over 50% in size
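S. cerevisiae expressing influenza A NS1, grown in glucose, washed, then diluted 1:100 into pH 6.0 -URA galactose medium with 23 nl compound. Growth recovery read as OD600; NS1-free strain serves as control.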
SARS PLpro yeast-1 = inhibitors of SARS-CoV papain-like protease in yeast; 330,000 tested, 0.19% active; Potency, µM (series often up to 32.9 µM), without a hit: at the highest dose activity, positive = growth rescue, hits mostly activators; AID 485353; S. cerevisiae expressing SARS-CoV PLpro, growth rescue; further: potency means the concentration at half of the fitted maximal effect; 0% is about no effect; nearly all actives have a fitted effect of over 55% in size
Cycloheximide cs = counter-screen for Shiga toxin inhibitors: cycloheximide protein synthesis inhibition; AID 2314; max response, %; cell reporter, cycloheximide protein synthesis inhibition counterscreen; 300,000 tested, 12% active; in the data active means max response mostly above about 13%, no sharp cut-off; inactive means mostly below about 14%; further: read at 38.3 µM for the half of the compounds with a filed dose; 0% is about no effect
SARS PLpro yeast-2 = Validates SARS-CoV PLpro inhibitor hits in yeast | shares compounds with SARS PLpro yeast-1 | yeast expressing SARS-CoV PLpro, growth phenotype rescue | calls only | 1,000 tested, 19% active | AID 652038; call rule not given here
The depositor's hits bear a star; i = inactive; ? = inconclusive; . = no result given; + = active, no number. This is a sample that favours compounds with a hit; in the whole collection about 12% have one here. Unless noted, the call rests on the fitted dose curve.

SMILES	Shiga toxin inh	NS1 inh	SARS PLpro yeast-1	Cycloheximide cs	SARS PLpro yeast-2
O=C(COC(=O)c1ccccc1NCCO)NNC(=O)c1cccs1	.	.	?	.	i
CN(C(=O)CSc1nnc(Cc2cccs2)n1C1CC1)C1CCS(=O)(=O)C1 (centres undefined)	.	.	6%	.	.
Cc1csc(NC(=O)c2cn3ccccc3n2)n1	-18	.	-17%	-3	.
C[C@@H]1CN([C@H](C)CO)C(=O)c2cc(NS(=O)(=O)c3cn(C)cn3)ccc2O[C@H]1CN(C)C(=O)Nc1ccccc1	.	.	?	.	i
O=C(NNc1c(Cl)cccc1Cl)c1c(F)cccc1Cl	-4	1%	-2%	-1	.
COc1cc([N+](=O)[O-])cc(/C=N/NC(=O)c2ccc(C)nc2)c1O	-12	11%	8.9µM*	9	?
Cc1nc(SCC(=O)O)n[nH]1	-4	-1%	0%	-1	.
Cc1cccc(NC(=O)CCOc2ccccc2)c1	52	-69%	-3%	9	.
Cc1cccc(C2=NN(c3ccc(Br)cc3)[C@@H](C(=O)N3CCOC3=O)[C@@H]2c2ccccc2)c1	-5	.	3.5µM*	-3	i
Cc1cc(C)c(NC(=S)N(C)C)cc1C	36	-8%	1%	-4	.
COC(=O)c1c(NC(=O)CC2SC(N)=NC2=O)sc(C)c1C (centres undefined)	-10	2%	1%	-4	.
CCCCc1ccc(NC(=S)NN2CCOCC2)cc1	111*	25%	10µM*	67*	+
CN=C(N)/N=C(\N)Nc1cc2ccccc2c2ccccc12	.	3%	.	.	.
O=c1c2ccccc2nc(SCc2cn3ccsc3n2)n1-c1ccc(F)cc1	2	-18%	-3%	1	.
CCN(CC)c1ccc(/C=N/Nc2nc(C)cc(=O)[nH]2)c(O)c1	46	14%	4.5µM*	9	i
CCOc1cc(C(=O)CSc2nnc(CNc3ccc(Cl)cc3)o2)ccc1NC(=O)CC	-21	?	14%	-10	.
Cc1ccc(S(=O)(=O)N(C)C[C@@H]2Oc3ccc(NC(=O)Nc4cccc5ccccc45)cc3C(=O)N([C@H](C)CO)C[C@H]2C)cc1	.	.	5µM*	.	i
Cc1c(Cl)cccc1NC(=S)NCc1cccs1	10	-11%	14µM*	9	+
Cc1ccc(S(=O)(=O)N2CCCCC2)cc1	-1	1%	1%	12	.
CCN1C(=O)[C@H]2[C@@H](c3ccc(-c4ccc(OC)cc4)cc3)N[C@@](CC(C)C)(C(=O)OC)[C@H]2C1=O	.	.	6%	.	.
Cc1ccc([N+](=O)[O-])cc1NC(=O)C(Sc1ccccc1)c1ccccc1 (centres undefined)	-10	10%	9%	5	.
COc1ccc2nc(NC(=O)CS(=O)(=O)c3ccc(C)cc3)sc2c1	6	18%	-7%	4	.
O=C(C1CC(=O)N(c2ccc(Cl)cc2)C1)N1CCOCC1 (centres undefined)	-18	6%	0%	-2	.
COC(=O)c1ccc(CSCC(=O)Nc2cc(OC)cc(OC)c2)o1	4	3%	9%	-6	.
Cc1ccc(S(=O)(=O)N2CCC(C(=O)OC(C)C(=O)NC3CCCCC3C)CC2)cc1C (centres undefined)	.	.	?	.	?
SMILES	Shiga toxin inh	NS1 inh	SARS PLpro yeast-1	Cycloheximide cs	SARS PLpro yeast-2
CCN(CC)S(=O)(=O)c1ccc(NC(=S)NC(=O)CC(C)C)cc1	-10	?	.	-4	i
COCCn1c(SCC(=O)N2CCCC2)nc2c([nH]c3ccccc32)c1=O	-8	8%	3%	-2	.
CCOc1ncccc1C(=O)OCC(=O)Nc1ccc2c(c1)CCC2	.	.	?	.	i
Clc1nssc1=Nc1ccccc1	-3	.	1%	12	.
c1ccc2c(c1)CC1(CCCCC1)n1nnnc1-2	-4	-5%	14µM*	-1	i
Cn1ncc2c(NNC(=O)c3ccc(Cl)cc3Cl)ncnc21	-14	-6%	?	1	i
C/C(CC(=O)Nc1ccc(N(C)C)cc1)=N\NC(=O)Cc1csc(N)n1	48*	?	18µM*	19*	i
Cc1cc(C)cc(-n2c(C)cc(C(=S)N3CCOCC3)c2C)c1	9	5%	14µM*	2	+
CCN(CC)C(=O)CSc1nc2c(sc(=S)n2Cc2ccco2)c(=O)n1-c1ccccc1	-11	24%	-1%	-2	.
